Out of some 39,000 compounds screened, about 3,300 (8.5%) were called active. Shown is part of a subset that was picked to be rich in actives.

In this test the test system is HepG2. Put plainly: cytotoxicity call (relative viability < 0.9). As to conditions: 10 µM.
Turning to `C[C@@H]1CN([C@@H](C)CO)C(=O)c2cc(NC(=O)CCCN(C)C)ccc2O[C@@H](C)CCCCO[C@@H]1CN(C)C`, the cytotoxicity call was “inactive”.

As for `C[C@@H]1CCCCO[C@@H](CN(C)C(=O)Nc2cccc3ccccc23)[C@H](C)CN([C@@H](C)CO)C(=O)c2cc(NC(=O)NC3CCCCC3)ccc2O1`, the cytotoxicity call is “inactive”. With `CCCCCCCCNC(C)C(O)c1ccc(SC(C)C)cc1` (stereo not given), the cytotoxicity call was “active”. `NCC1CCN(Cc2ccccc2)CC1`: the cytotoxicity call is “inactive”.

Regarding `COc1ccc(NC(=O)Nc2ccc3c(c2)C(=O)N([C@H](C)CO)C[C@@H](C)[C@H](CN(C)C(=O)Nc2ccc(C(F)(F)F)cc2)OCCCC[C@@H](C)O3)cc1`, the cytotoxicity call was “inactive”. Consider `C[C@@H]1CN([C@@H](C)CO)C(=O)Cc2cc(NS(=O)(=O)c3ccccc3)ccc2O[C@H]1CN(C)Cc1ccc(Oc2ccccc2)cc1`, for which the cytotoxicity call is “inactive”.

As to `Cc1noc(C)c1NC(=O)Nc1ccc2c(c1)C(=O)N([C@@H](C)CO)C[C@@H](C)[C@@H](CN(C)Cc1ccc(Cl)c(Cl)c1)OCCCC[C@@H](C)O2`, the cytotoxicity call was “active”. In the case of `CNC[C@H]1Oc2cc(C#CC(C)(C)O)ccc2S(=O)(=O)N([C@H](C)CO)C[C@H]1C`, the cytotoxicity call is “inactive”. Take `C[C@@H]1CN([C@@H](C)CO)C(=O)Cc2cc(NC(=O)CCCCCC(=O)Nc3ccccc3N)ccc2O[C@@H]1CN(C)Cc1ccc(-c2ccccc2)cc1`: the cytotoxicity call was “active”.

`Cc1noc(C)c1S(=O)(=O)Nc1cccc2c1O[C@@H](CN(C)Cc1ccncc1)[C@@H](C)CN([C@@H](C)CO)C2=O`: the cytotoxicity call is “inactive”. For `Cc1noc(C)c1S(=O)(=O)Nc1ccc2c(c1)CC(=O)N([C@@H](C)CO)C[C@@H](C)[C@H](CN(C)S(=O)(=O)c1ccc(Cl)cc1)O2` the value was “active”; for `O[C@@H](Cc1ccccc1)[C@@H](/C=C/C1CC1)N(CC#Cc1ccccc1)Cc1ccccc1Br`, “inactive”. On to `O=C(/C=C/c1cccc(-c2cn(-c3ccc(C[C@H]4C(=O)O[C@@H](Cc5ccccc5)[C@H]5[C@@H]6C=CCCC=C6CN54)cc3)nn2)c1)NO`, for which the cytotoxicity call was “inactive”. As for `C[C@H](CO)N1C[C@H](C)[C@@H](CN(C)Cc2ccc(Cl)c(Cl)c2)Oc2ccc(NC(=O)Cn3cnnn3)cc2CC1=O`, the cytotoxicity call is “inactive”. Take `Cc1ccc(S(=O)(=O)Nc2ccc3c(c2)C(=O)N([C@H](C)CO)C[C@@H](C)[C@@H](CN(C)C(=O)Cc2ccccc2)OCCCC[C@H](C)O3)cc1`: the cytotoxicity call was “inactive”.

For `CCc1nc2ccc(C(=O)NCCCN3CCCC3=O)cn2c1N(CC)C(=O)NCCc1ccccc1`, the cytotoxicity call was “inactive”. Turning to `COc1cc(CCC(=O)O)oc(=O)c1`, the cytotoxicity call was “inactive”. The same measure for `Nc1ccn([C@@H]2O[C@H](CO)[C@@H](O)[C@@H]2O)c(=O)n1`: “inactive”; for `C[C@H]1CN([C@@H](C)CO)S(=O)(=O)c2ccc(C3=CCCCC3)cc2O[C@@H]1CN(C)C(=O)C1CCOCC1`: “inactive”; for `COc1ccc(CN(C)C[C@@H]2OCCCC[C@H](C)Oc3ccc(NC(=O)Nc4c(C)noc4C)cc3C(=O)N([C@H](C)CO)C[C@H]2C)cc1`: “inactive”. In the case of `CCN(CC)CCNC(C(=O)OCCC(C)C)c1ccccc1.Cl.Cl` (stereo not given), the cytotoxicity call is “inactive”. On to `COc1ccc(CN(C)C[C@@H]2OCCCC[C@@H](C)Oc3ccc(NC(=O)Nc4ccc(F)cc4)cc3C(=O)N([C@H](C)CO)C[C@H]2C)cc1`, for which the cytotoxicity call was “active”. As to `C[C@@H]1CN([C@H](C)CO)C(=O)c2cc(NC(=O)CCCN(C)C)ccc2O[C@H]1CN(C)Cc1ccccc1`, the cytotoxicity call was “inactive”. Consider `COc1ccc(S(=O)(=O)Nc2ccc3c(c2)CC(=O)N([C@@H](C)CO)C[C@@H](C)[C@H](CN(C)C)O3)cc1`, for which the cytotoxicity call is “inactive”. For `C[C@@H]1CN([C@H](C)CO)C(=O)c2cccc(NC(=O)Nc3cccc4ccccc34)c2O[C@@H]1CN(C)C(=O)NC1CCCCC1` the value was “inactive”. The same measure for `Cc1ccc(S(=O)(=O)N2C[C@H](O)COC[C@@H]3O[C@@H](CC(=O)N4CCc5ccccc5C4)CC[C@H]32)cc1`: “inactive”. Turning to `Cc1cc2cc3c(C)cc(=O)oc3c(C)c2o1`, the cytotoxicity call was “inactive”. For `C[C@H](CO)N1C[C@H](C)[C@H](CN(C)Cc2ccc(Oc3ccccc3)cc2)Oc2ccc(NC(=O)c3ccncc3)cc2C1=O` the value was “active”. As to `C[C@@H]1CN([C@H](C)CO)C(=O)c2cc(NC(=O)Nc3ccc(C(F)(F)F)cc3)ccc2O[C@@H]1CN(C)C(=O)Nc1ccc(F)cc1`, the cytotoxicity call was “active”. Take `C[C@@H]1CCCCO[C@H](CN(C)Cc2ccc(C(=O)O)cc2)[C@@H](C)CN([C@@H](C)CO)C(=O)c2cc(NC(=O)Nc3ccccc3)ccc2O1`: the cytotoxicity call was “inactive”. Take `C[C@@H]1CCCCO[C@@H](CN(C)Cc2ccc3c(c2)OCO3)[C@@H](C)CN([C@H](C)CO)C(=O)c2cc(NC(=O)Nc3ccc(C(F)(F)F)cc3)ccc2O1`: the cytotoxicity call was “active”. With `C[C@@H]1CCCCO[C@@H](CN(C)CC2CC2)[C@H](C)CN([C@H](C)CO)C(=O)c2cc(NC(=O)Nc3ccc4c(c3)OCO4)ccc2O1`, the cytotoxicity call is “inactive”. For `C[C@@H]1CCCCO[C@H](CN(C)S(=O)(=O)c2cccs2)[C@@H](C)CN([C@H](C)CO)C(=O)c2cc(NC(=O)Nc3ccc(F)cc3)ccc2O1` the value was “inactive”. As to `Cc1noc(C)c1S(=O)(=O)Nc1ccc2c(c1)C(=O)N([C@H](C)CO)C[C@@H](C)[C@@H](CN(C)C(=O)Nc1ccc(C(F)(F)F)cc1)OCCCC[C@@H](C)O2`, the cytotoxicity call was “active”. `Cc1noc(C)c1S(=O)(=O)Nc1ccc2c(c1)CC(=O)N([C@@H](C)CO)C[C@@H](C)[C@@H](CN(C)Cc1ccncc1)O2`: the cytotoxicity call was “inactive”. For the molecule `COc1ccccc1-c1cccc(-c2nc(C(=O)Nc3nccs3)cc3c2[C@H](CCO)N(C(=O)CC2CC2)C3)c1`, the cytotoxicity call is “inactive”. For the molecule `C[C@H](CO)N1C[C@H](C)[C@@H](CN(C)C(=O)Nc2ccc(N3CCN(C)CC3)cc2)OCc2cnnn2CCCC1=O`, the cytotoxicity call is “inactive”. For the molecule `C[C@@H]1CN([C@H](C)CO)C(=O)c2cc(NS(=O)(=O)c3ccc(Cl)cc3)ccc2O[C@H]1CN(C)C(=O)Nc1ccc(C(F)(F)F)cc1`, the cytotoxicity call is “inactive”.

Turning to `CN1C[C@@H](O)COC[C@H]2O[C@@H](CC(=O)N3CCN(c4ccccc4)CC3)CC[C@@H]21`, the cytotoxicity call is “inactive”. With `C[C@@H]1CN([C@@H](C)CO)C(=O)c2cc(NC(=O)Nc3cccc4ccccc34)ccc2O[C@H]1CN(C)CC1CCCCC1`, the cytotoxicity call is “inactive”. For `CCOC(=O)C1=NNC[C@@H]1C(=O)OCC` the value was “inactive”. The same measure for `C[C@H](CO)N1C[C@H](C)[C@H](CN(C)Cc2ccc(C(=O)O)cc2)Oc2c(NC(=O)C3CCOCC3)cccc2C1=O`: “inactive”; for `Cc1noc(C)c1NC(=O)N(C)C[C@H]1Oc2ccc(NC(=O)c3ccncc3)cc2C(=O)N([C@H](C)CO)C[C@@H]1C`: “active”; for `C[C@@H]1CN([C@H](C)CO)C(=O)c2cc(NS(=O)(=O)c3ccccc3)ccc2O[C@H]1CN(C)S(C)(=O)=O`: “active”. `C[C@H](CO)N1C[C@H](C)[C@H](CN(C)CC2CCCCC2)Oc2ccc(NC(=O)Nc3ccc(C(F)(F)F)cc3)cc2C1=O`: the cytotoxicity call is “active”. For the molecule `Cn1cc(N2C[C@]3(COCCN(C(=O)C4(C#N)CC4)C3)OCC2=O)cn1`, the cytotoxicity call is “inactive”.

On to `COc1ccc(S(=O)(=O)Nc2ccc3c(c2)C(=O)N([C@@H](C)CO)C[C@@H](C)[C@@H](CN(C)S(C)(=O)=O)OCCCC[C@@H](C)O3)cc1`, for which the cytotoxicity call was “inactive”.

For `C=CC(=O)N1C[C@@H]2CC[C@H](O)[C@@H]2C1`, the cytotoxicity call is “inactive”.

`N#Cc1cccc(NCCN2CCNC2=O)n1`: the cytotoxicity call was “inactive”.

For the molecule `N#CCNC(=O)CN1C(=O)c2ccccc2C1=O`, the cytotoxicity call is “inactive”. For `C[C@H](CO)N1C[C@H](C)[C@H](CN(C)C(=O)Nc2ccc(F)cc2)Oc2ccc(NC(=O)Nc3ccc(C(F)(F)F)cc3)cc2CC1=O` the value was “inactive”. Regarding `COc1ccc(NC(=O)Nc2cccc3c2O[C@H](CN(C)C(=O)Nc2ccc(C(F)(F)F)cc2)[C@@H](C)CN([C@@H](C)CO)C3=O)cc1`, the cytotoxicity call was “inactive”. In the case of `Cc1[nH]c(=O)[nH]c(=O)c1/C=C/C(=O)O`, the cytotoxicity call was “inactive”. As to `CC(C)(C)OC(=O)NCCOCCOCCOc1ccc(N(C(=O)CCl)[C@@H](C(=O)NCCc2ccccc2)c2cccs2)cc1Cl`, the cytotoxicity call is “active”. Regarding `C[C@H]1CCCCO[C@H](CN(C)CC2CCCCC2)[C@@H](C)CN([C@@H](C)CO)C(=O)c2cc(NS(=O)(=O)c3ccc(Cl)cc3)ccc2O1`, the cytotoxicity call is “inactive”. In the case of `O=C(O)Cn1cccn1`, the cytotoxicity call is “inactive”. Regarding `OC[C@@H]1CC[C@@H]2O[C@H](CCc3ccc(C#CCc4ccccc4)cc3)[C@@H](n3cc(-c4ccccc4)nn3)C[C@@H]2O1`, the cytotoxicity call was “inactive”.

Turning to `Nc1nc(=O)c2ncn(COC(CO)CO)c2[nH]1`, the cytotoxicity call was “inactive”. The same measure for `C[C@H]1CN([C@@H](C)CO)C(=O)Cc2cc(NS(C)(=O)=O)ccc2O[C@H]1CN(C)Cc1ccc(C(=O)O)cc1`: “inactive”. The same measure for `CC12CC(OC1=O)C1(C)CCC3(C)C(=CCC4C5(C)CCC(O)C(C)(C)C5CCC43C)C1C2` (stereo not given): “inactive”; for `Cc1noc(C)c1S(=O)(=O)Nc1ccc2c(c1)C(=O)N([C@H](C)CO)C[C@H](C)[C@H](CN(C)Cc1ccc(C(F)(F)F)cc1)OCCCC[C@H](C)O2`: “inactive”; for `O=c1[nH]c(=O)c2ccccc2o1`: “inactive”.

For the molecule `O.O=C(O)C1C(O)CCC2CN3CCc4c([nH]c5ccccc45)C3CC21` (stereo not given), the cytotoxicity call was “inactive”. As for `C[C@H]1CN([C@@H](C)CO)C(=O)Cc2cc(NC(=O)CCN3CCOCC3)ccc2O[C@H]1CN(C)S(=O)(=O)c1ccccc1`, the cytotoxicity call was “inactive”.

Turning to `O=C(C[C@@H]1CC[C@@H]2[C@H](COC[C@H](O)CN2S(=O)(=O)c2ccc(Oc3ccccc3)cc2)O1)NC1CCC1`, the cytotoxicity call was “inactive”.
